According to PubChem BioAssay AID463173 (ICCB-Longwood Screening Facility, Harvard Medical School, 2010):
Out of some 52,000 compounds screened, about 4,300 (8.3%) were called active. The entries come from a sample that favours actives as a whole. A number with no mark means an inactive call. Rule as the data show it: active = survival mostly below about 52% (no sharp cut-off); inactive = mostly above about 56%.

Each compound was assayed on DeltatarO mutant (assay: S. aureus survival, RN4220 and DeltatarO strains – OD600, teichoic acid synthesis inhibitors, primary screen (AID 463173)). Settings: S. aureus RN4220 wild type/DeltatarO growth, OD600, 18 h, active compounds read low, screened at 18.75 µg/mL (by protocol).

Structure (SMILES) | survival
Cc1cc(N2CCN(C)CC2)nc2ccc(NC(=O)Nc3ccc(Cl)cc3)cc12 | 72%
Cn1c(SCC(=O)N2CCCc3ccccc32)nnc1-c1ccccc1N | 92%
CCc1ccc(CNC(=O)CN2C(=O)CCn3nc(-c4cn(C)c5ccccc45)cc32)cc1 | 81%
CC1=C(c2ccc(C)c(C)c2)S(=O)(=O)N=C1N1CCC(C(=O)NC(C)Cc2ccco2)CC1 (stereo not given) | 83%
Cc1ccc(CN2C(=O)CN(C3CCCCCC3)C(=O)C2c2ccc(F)cc2)cc1 (stereo not given) | 6% (active)
Cc1ccc(N2CCN(c3nc4ccccc4n4nnnc34)CC2)c(C)c1 | 105%
Cc1cc(C)cc(-n2c(SCC(=O)N3CCCCCC3)nc3c([nH]c4ccccc43)c2=O)c1 | 94%
CCCOc1ccc(NC(=O)CC2C(=O)N(c3ccc(C)cc3)C(=O)N2C2CCCC2)cc1 (stereo not given) | 67%
CCCOC(=O)c1c(NC(=O)c2cc3ccccc3c(=O)o2)sc2c1CCC(C)C2 (stereo not given) | 112%
CCOC(=O)C1CCN(C(=O)Cn2ncc3c([nH]c4ccc(C)cc43)c2=O)CC1 | 72%
Cc1cccc2c(=O)c(N)c[nH]c12 | 105%
Fc1ccc(C(NCCc2ccc(Cl)cc2)c2nnc(-c3ccccc3Cl)o2)cc1 (stereo not given) | 26% (active)
N#Cc1nc(-c2ccc(COc3ccccc3)o2)oc1N1CCCCC1 | 48%
Cc1ccc(NC(=O)CCNS(=O)(=O)c2ccc(Br)s2)cc1 | 50% (active)
Cc1cc(Cl)ccc1OCC(=O)N(Cc1ccc(N(C)C)cc1)C1CCS(=O)(=O)C1 (stereo not given) | 39% (active)
CCOc1ccc(NC(=O)c2ccc3c(=O)n4nc(Nc5ccccc5C)sc4nc3c2)cc1 | 113%
CCOC(=O)c1oc2c(c1C)-c1nn(Cc3cccc(Cl)c3)cc1CC2 | 53%
Cc1ccc2onc(CC(=O)N3CCN(c4ccc(Cl)cc4)CC3)c2c1 | 30% (active)
CC1CCN(Cc2c(O)ccc3c(=O)c(-c4ccc(Cl)cc4)c(C(F)(F)F)oc23)CC1 | 60%
CC1CN(C(=O)Nc2ccc(C(=O)NCCc3ccccc3Cl)cc2)c2ccccc2S1 (stereo not given) | 61%
Cc1cn(S(=O)(=O)c2ccc(F)c(Cl)c2)cn1 | 91%
COc1ccc(Nc2cc(C(=O)NCc3ccccc3OC)c3ccccc3n2)cc1 | -5% (active)
Cc1cc(CN2CCN(c3ccc(F)cc3)CC2)cs1 | 69%
Cc1cc(C)cc(NC(=O)CSc2nnc(CNC(=O)c3c(F)cccc3Cl)o2)c1 | 132%
Cc1cccc(NC(=O)C2CCCN2S(=O)(=O)c2ccc3nc(-c4ccccc4)[nH]c3c2)c1 (stereo not given) | 37% (active)
CCCCC(=O)OC1=C(C(=O)c2ccccc2)N(CC)S(=O)(=O)c2ccccc21 | 52%
COc1ccc(Nc2cc(C(=O)NCc3cccs3)c3ccccc3n2)cc1 | 131%
Cc1noc(-c2ccc(NC(C)c3ccccc3)c([N+](=O)[O-])c2)n1 (stereo not given) | 70%

Structure (SMILES) | survival
Cc1cc(C)cc(N(C)S(=O)(=O)c2nnc(NC(=O)COc3ccc(Cl)cc3)s2)c1 | 80%
COc1ccc(C)cc1NC(=O)Cc1ccc(NC(=O)N2CCCCc3ccccc32)cc1 | 67%
COc1ccc(-c2nn(-c3ccc(C)cc3)c3c2cnc2ccc(C)cc23)cc1OC | 76%
Cc1ccc(NC(=O)Cn2c(=O)nc(-c3ccccc3F)c3cc(Cl)ccc32)c(Br)c1 | 79%
Cc1nc(-c2ccc(S(=O)(=O)N3CCN(c4cccc(C(F)(F)F)c4)CC3)cc2)co1 | 67%
Cc1cc(C)cc(NC2=CC(c3cccc(F)c3)N(c3cc(C)cc(C)c3)C2=O)c1 (stereo not given) | 87%
CCOC(=O)C1CCCN(C(=O)c2ccc3c(c2)N(Cc2cccc(Cl)c2)C(=O)c2ccccc2S3(=O)=O)C1 (stereo not given) | 64%
Cc1nn(C(=O)c2ccccc2F)c(C)c1S(=O)(=O)N1CCCCCC1 | 83%
CCc1ccc(NC(=O)Cn2c(=O)c3cc(Cl)ccc3n3nncc23)cc1 | 80%
O=C(Nc1ccccc1C(=O)O)c1cccc(S(=O)(=O)N2CCCC2)c1 | 87%
CCCCn1c(CNC(=O)C23CC4CC(CC(C4)C2)C3)nnc1SCC(=O)Nc1ccccc1 | 54%
Cc1ccn2c(Nc3ccc4c(c3)OCO4)c(-c3ccc(C)o3)nc2c1 | 81%
Cc1ccc2sc(N3CCN(C(=O)CCS(=O)(=O)c4ccc(F)cc4)CC3)nc2c1C | 115%
C=CCc1ccccc1OCCn1c(C2CC(=O)N(Cc3ccc(F)cc3)C2)nc2ccccc21 (stereo not given) | 0% (active)
CCOC(=O)c1ccc2c(c1)N(Cc1cc(C)ccc1C)C(=O)c1ccccc1S2(=O)=O | 85%
O=C(CSc1cn(CC(=O)N2CCCCCC2)c2ccccc12)Nc1ccccc1F | 77%
Cc1cc(C)c2c(=O)c3c(oc2c1)C(=O)N(Cc1ccco1)C3c1ccccc1F (stereo not given) | 106%
COc1cccc(CNS(=O)(=O)c2ccc3c(c2)C(C(C)C)C(=O)N3)c1 (stereo not given) | 129%
CC(C)OC(=O)Cn1nnc(-c2ccccc2)n1 | 82%
Cc1ccc(C2CCN(C(=O)Nc3ccc(Cl)c(Cl)c3)C2)cc1 (stereo not given) | 20% (active)
COC(=O)c1cc(-c2cc(OC)c(OC)c(OC)c2)no1 | 99%
Cc1cccc(NS(=O)(=O)c2ccc3oc(=O)c4ncn(C)c4c3c2)c1C | 109%
CC(C)(C)OC(=O)N1CCC(c2c(C(=O)Nc3ccc4c(c3)OCCO4)cnn2-c2ccc(Cl)cc2)CC1 | 87%
COc1ccccc1NC(=O)N1CCN(c2cc(-c3ccccc3)nc3ncnn23)CC1 | 66%
Cc1ccc(-c2nnc(Nc3ccc(Cl)c(Cl)c3)c3ccccc23)cc1S(=O)(=O)NCCO | 79%
COC(=O)C(C)Sc1cc(C)c2ccccc2n1 (stereo not given) | 76%
CCCOc1ccc(C(=O)N(Cc2cccs2)c2ccc(C)cc2)cc1 | 70%
